Reference: the supplement of paper PMC10646978

What follows are compounds tested on RAW-Dual (murine macrophage reporter line) (assay: viability score (confluency relative to resting cells, overnight) (fraction); higher = more viable, active = viable (0.7 or more)). Details: modulator concentration 10 µM.
How it was run: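 A compound met the cutoff when both of two confluency masks exceeded 70% of resting cells. Those masks were made with IncuCyte software from IncuCyte images of RAW-Dual macrophages treated overnight at 10 μM final. This is the basis of the viability score, which is confluency relative to resting cells.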
`CN(C)CCNC(=O)C(=O)NC(c1ccccc1)c1ccccc1` was tested, and the viability score was 0.996 (active). `Cc1nc2n(c(=O)c1CCN1CCC(c3noc4cc(F)ccc34)CC1)CCCC2O` (stereo not given) was tested, and the viability score was 1 (active). With `Cc1cnc2c(c1N1CCC(Cc3ccccc3)CC1)c(=O)n(C)c(=O)n2C` the viability score was 0.999 (active). In the case of `COc1ccccc1OCC(O)CN1CCN(CC(=O)Nc2c(C)cccc2C)CC1` (stereo not given), the viability score is reported as 1 (active). With `COc1ccccc1N1CCN(CC(O)COc2cccc3ccccc23)CC1.Cl.Cl` (stereo not given) the viability score was 0.97 (active). In the case of `COC(=O)C1=C(C)NC(C)=C(C(=O)OC(C)(C)CN(C)CCC(c2ccccc2)c2ccccc2)C1c1cccc([N+](=O)[O-])c1.Cl` (stereo not given), the viability score is reported as 0.96 (active). For `CC[C@@H]1C(=O)N(C)c2cnc(Nc3ccc(C(=O)N[C@H]4CC[C@H](N5CCN(CC6CC6)CC5)CC4)cc3OC)nc2N1C(C)C`, the viability score was 0.018 (inactive). For `O=C(O)c1cc2ccccc2[nH]1`, the viability score was 1 (active). With `CCCOc1ccc(-c2ccc(-c3nc(Cc4ccc(OC)c(OC)c4)no3)cc2)cc1` the viability score was 1.01 (active). In the case of `Cc1ccc(S(=O)(=O)n2cnc3ccccc32)cc1C`, the viability score is reported as 0.988 (active). `CNCC[C@@H](Oc1cccc2ccccc12)c1cccs1` [Prestw-1708] was tested, and the viability score was 0.384 (inactive). With `CNC(=NC#N)NCCSCc1nc[nH]c1C` the viability score was 1.03 (active). With `CC(=NN1CCN(Cc2cccc3ccccc23)CC1)c1ccc(O)cc1` the viability score was 0.996 (active). In the case of `Nc1nc(N)c2nc(-c3ccccc3)c(N)nc2n1`, the viability score is reported as 0.92 (active). `O=C(O)CCCCC1SCC2NC(=O)NC21` (stereo not given) was tested, and the viability score was 0.997 (active). With `c1ccc(OCCOc2ccc(Nc3ccnc4cc5ccccc5cc34)cc2)cc1` the viability score was 0.23 (inactive). `CC(C)(C)NCC(=O)Nc1ccc(S(N)(=O)=O)cc1` was tested, and the viability score was 0.997 (active). With `CC(=O)Nc1ccc(S(=O)(=O)N2CCC(Oc3cc(C)nc(C)n3)C2)cc1` (stereo not given) the viability score was 0.97 (active). In the case of `O=Cc1c[nH]c2ccccc12`, the viability score is reported as 0.985 (active). `CN(C)CC(c1ccc(O)cc1)C1(O)CCCCC1` (stereo not given) was tested, and the viability score was 0.992 (active). In the case of `CCC1OC(=O)C(C)C(OC2CC(C)(OC)C(O)C(C)O2)C(C)C(OC2OC(C)CC(N(C)C)C2O)C(C)(O)CC(C)CN(C)C(C)C(O)C1(C)O` (stereo not given), the viability score is reported as 0.998 (active). In the case of `Cc1cc(C(=O)NCc2sc(-c3ccccc3Cl)nc2C)c(C)o1`, the viability score is reported as 0.984 (active). In the case of `COc1cc2ncnc(Nc3ccc(F)c(Cl)c3)c2cc1OCCCN1CCOCC1.Cl`, the viability score is reported as 0.592 (inactive). For `CN(C)c1nc(CNC(=O)CSc2nc3ccccc3o2)nc(N(C)C)n1`, the viability score was 0.979 (active). For `CCOc1ccc2nc(NC(=O)c3ccc(Br)cc3F)sc2c1`, the viability score was 0.994 (active). In the case of `CCS(=O)(=O)c1ccc(-c2ccc(NC(=O)c3cccc(OC)c3OC)cc2)nn1`, the viability score is reported as 0.955 (active). In the case of `Cc1cn(-c2cc(NC(=O)c3ccc(C)c(Nc4nccc(-c5cnccn5)n4)c3)cc(C(F)(F)F)c2)cn1`, the viability score is reported as 0.988 (active). In the case of `CCN1CCN(c2nc3c(c(=O)[nH]c(=O)n3C)n2CC(O)COc2cc(C)ccc2C(C)C)CC1` (stereo not given), the viability score is reported as 0.956 (active). In the case of `Cc1cc(C(O)CCNC(=O)COc2cccc3c2OC(C)(C)C3)c(C)o1` (stereo not given), the viability score is reported as 1 (active). In the case of `CCOC(=O)Cc1nnnn1C`, the viability score is reported as 1 (active). For `CC[C@@]1(O)C(=O)OCc2c1cc1n(c2=O)Cc2cc3c(CN(C)C)c(O)ccc3nc2-1.Cl`, the viability score was 0.725 (active). For `O=C(C=Cc1ccc(-c2cccc(Cl)c2)o1)c1ccc(Cl)cc1`, the viability score was 0.957 (active). With `COc1ccc(C(=O)Oc2ccc(-c3ccc(C)cc3)cc2)cc1OC` the viability score was 0.996 (active). With `C#Cc1cccc(Nc2ncnc3cc(OC)c(OCCCCCCC(=O)NO)cc23)c1` the viability score was 0.973 (active). In the case of `O=Cc1ccc(OCc2cccc([N+](=O)[O-])c2)c(Br)c1`, the viability score is reported as 1 (active). For `O=C(CSc1nc(-c2ccccc2)c(-c2ccccc2)o1)N1CCOCC1`, the viability score was 0.996 (active). For `CN(C)c1ccc(C2N(C)c3ccccc3N2C)cc1`, the viability score was 0.858 (active). With `CC(C)(C)C1(O)CC(C(F)(F)F)=NN1C(=O)c1cccc([N+](=O)[O-])c1` (stereo not given) the viability score was 0.974 (active). For `COc1ccc([N+](=O)[O-])cc1NC(=O)c1ccccc1SC`, the viability score was 0.987 (active). `CC(=O)c1cc(Cl)ccc1OC(=O)c1ccccc1Cl` was tested, and the viability score was 0.987 (active).
